In publication PMC7862700, “An all-to-all approach to the identification of sequence-specific readers for epigenetic DNA modifications on cytosine” one finds binding signal data, which are given here for one sequence.

Common to all, as to assay: DAPPL (digital affinity profiling via proximity ligation, sequencing); 10 mM Tris-HCl pH 7.5, 50 mM NaCl, 1 mM DTT, 4% glycerol, room temperature, 30 min; GST-TFs on glutathione beads, 16-mer random dsDNA library, 0.1% formaldehyde crosslink after washing; high values mean tight binding
Assay [1] concerns the target T1, FLI1 (Homo sapiens, UniProt Q01543 1-452).
T1 sequence: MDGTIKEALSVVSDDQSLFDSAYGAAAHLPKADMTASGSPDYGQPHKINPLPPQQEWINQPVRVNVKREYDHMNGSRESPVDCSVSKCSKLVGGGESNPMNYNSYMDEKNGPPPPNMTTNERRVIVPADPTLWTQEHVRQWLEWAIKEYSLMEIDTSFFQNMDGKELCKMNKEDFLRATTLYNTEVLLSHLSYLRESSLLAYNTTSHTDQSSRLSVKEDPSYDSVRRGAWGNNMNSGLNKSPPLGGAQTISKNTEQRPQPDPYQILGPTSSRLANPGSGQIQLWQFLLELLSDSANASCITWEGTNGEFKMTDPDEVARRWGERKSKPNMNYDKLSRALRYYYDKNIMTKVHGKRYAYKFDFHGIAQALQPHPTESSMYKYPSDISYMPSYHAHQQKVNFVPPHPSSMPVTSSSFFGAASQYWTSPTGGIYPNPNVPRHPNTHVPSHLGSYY
Particulars: protein: recombinant; tags: N-terminal GST; dsDNA, one strand shown. In short, it runs like this: (§1)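 Pools were built from human transcription factors expressed in yeast as GST fusions, captured on glutathione beads and DNA-barcoded, along with a tag-only sample. Incubation with 200 nmole of a 16-mer random double-stranded DNA library lasted 30 min at room temperature in Tris/NaCl/DTT/glycerol buffer, and was followed by washing, 0.1% formaldehyde crosslinking, proximity ligation, PCR amplification and Illumina NextSeq500 sequencing. Binding signal is the quotient of each hexamer's read frequency for a factor and its frequency for the tag-only sample.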

Assay [2] addresses T2, ELK1 (Homo sapiens, UniProt P19419 1-428).
T2 sequence: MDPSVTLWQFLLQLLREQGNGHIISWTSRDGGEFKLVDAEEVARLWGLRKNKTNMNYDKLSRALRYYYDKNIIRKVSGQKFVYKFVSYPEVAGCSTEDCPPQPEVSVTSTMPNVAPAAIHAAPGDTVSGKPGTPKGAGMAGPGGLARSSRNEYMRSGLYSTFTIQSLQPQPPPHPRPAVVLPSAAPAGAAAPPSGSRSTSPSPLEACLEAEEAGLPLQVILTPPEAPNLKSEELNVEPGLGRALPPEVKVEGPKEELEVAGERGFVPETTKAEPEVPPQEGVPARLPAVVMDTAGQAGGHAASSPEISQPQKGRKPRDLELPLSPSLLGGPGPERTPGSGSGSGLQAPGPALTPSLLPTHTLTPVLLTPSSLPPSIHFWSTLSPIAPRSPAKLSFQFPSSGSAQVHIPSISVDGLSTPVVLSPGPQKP
Particulars: protein: recombinant; tags: N-terminal GST; dsDNA, one strand shown. In short, it runs like this: as §1

Assay [3] deals with T3, GABPA (Homo sapiens, UniProt Q06546 1-454).
T3 sequence: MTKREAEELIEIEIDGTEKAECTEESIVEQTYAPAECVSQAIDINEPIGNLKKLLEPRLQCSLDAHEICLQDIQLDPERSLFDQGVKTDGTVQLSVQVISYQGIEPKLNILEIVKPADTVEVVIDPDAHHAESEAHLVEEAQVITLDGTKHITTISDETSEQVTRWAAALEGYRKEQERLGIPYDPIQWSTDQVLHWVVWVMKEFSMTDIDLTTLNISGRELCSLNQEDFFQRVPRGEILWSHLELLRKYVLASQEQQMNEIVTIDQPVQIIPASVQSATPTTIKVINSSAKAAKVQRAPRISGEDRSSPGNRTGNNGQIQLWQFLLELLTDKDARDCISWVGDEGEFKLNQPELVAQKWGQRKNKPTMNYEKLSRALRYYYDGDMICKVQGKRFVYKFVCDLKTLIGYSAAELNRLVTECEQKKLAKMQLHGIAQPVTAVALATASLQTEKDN
The note with it: protein: recombinant; tags: N-terminal GST; dsDNA, one strand shown. A digest of the protocol: as §1

Assay [4] concerns the target T4, ERG (Homo sapiens, UniProt P11308 1-479).
T4 sequence: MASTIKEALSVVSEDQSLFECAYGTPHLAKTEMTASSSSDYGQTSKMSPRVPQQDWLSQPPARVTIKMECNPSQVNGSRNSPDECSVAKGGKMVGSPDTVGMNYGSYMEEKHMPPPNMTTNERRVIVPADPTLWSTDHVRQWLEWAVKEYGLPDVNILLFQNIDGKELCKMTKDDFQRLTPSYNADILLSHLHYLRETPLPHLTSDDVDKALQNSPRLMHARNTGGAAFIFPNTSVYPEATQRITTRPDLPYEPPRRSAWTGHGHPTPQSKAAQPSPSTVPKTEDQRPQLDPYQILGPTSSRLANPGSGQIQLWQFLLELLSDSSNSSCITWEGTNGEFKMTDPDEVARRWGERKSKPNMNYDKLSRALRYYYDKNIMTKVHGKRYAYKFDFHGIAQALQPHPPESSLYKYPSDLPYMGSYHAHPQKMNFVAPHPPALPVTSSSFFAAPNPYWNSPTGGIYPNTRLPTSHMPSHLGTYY
Particulars: protein: recombinant; tags: N-terminal GST; dsDNA, one strand shown. A digest of the protocol: as §1

Assay [5] deals with ELF1 (Homo sapiens, UniProt P32519 1-619). The note with it: protein: recombinant; tags: N-terminal GST; dsDNA, one strand shown. In short, it runs like this: as §1
Assay [6] addresses T5, EHF (Homo sapiens, UniProt Q9NZC4 1-300).
T5 sequence: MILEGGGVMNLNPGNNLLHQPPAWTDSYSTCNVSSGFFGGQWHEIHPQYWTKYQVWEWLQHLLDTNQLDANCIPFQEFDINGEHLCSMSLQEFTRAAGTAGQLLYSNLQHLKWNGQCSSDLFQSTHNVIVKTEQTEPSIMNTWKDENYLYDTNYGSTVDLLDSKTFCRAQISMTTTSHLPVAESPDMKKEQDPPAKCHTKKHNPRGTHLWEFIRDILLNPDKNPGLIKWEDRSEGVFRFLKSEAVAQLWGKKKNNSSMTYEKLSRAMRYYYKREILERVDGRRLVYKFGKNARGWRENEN
The note with it: protein: recombinant; tags: N-terminal GST; dsDNA, one strand shown. In short, it runs like this: as §1

Assay [7] deals with SPI1 (Homo sapiens, UniProt P17947 1-270). Particulars: protein: recombinant; tags: N-terminal GST; dsDNA, one strand shown. In short, it runs like this:
as §1

Assay [8] addresses SPIB (Homo sapiens, UniProt Q01892 1-262). Particulars: protein: recombinant; tags: N-terminal GST; dsDNA, one strand shown. In short, it runs like this: as §1
Assay [9] deals with T6, ELK3 (Homo sapiens, UniProt P41970 1-407).
T6 sequence: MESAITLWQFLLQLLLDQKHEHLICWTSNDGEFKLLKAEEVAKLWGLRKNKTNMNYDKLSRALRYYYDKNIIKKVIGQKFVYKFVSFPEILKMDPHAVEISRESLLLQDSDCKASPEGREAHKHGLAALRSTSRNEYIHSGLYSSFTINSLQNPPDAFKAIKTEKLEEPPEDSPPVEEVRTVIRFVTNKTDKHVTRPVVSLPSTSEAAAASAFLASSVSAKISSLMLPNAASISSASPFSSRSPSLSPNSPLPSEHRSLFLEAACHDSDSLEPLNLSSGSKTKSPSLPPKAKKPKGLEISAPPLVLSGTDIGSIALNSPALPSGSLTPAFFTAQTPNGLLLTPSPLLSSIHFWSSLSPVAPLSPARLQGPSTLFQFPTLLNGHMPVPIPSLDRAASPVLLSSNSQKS
The note with it: protein: recombinant; tags: N-terminal GST; dsDNA, one strand shown. In short, it runs like this:
as §1

Assay [10] concerns the target T7, FEV (Homo sapiens, UniProt Q99581 1-238).
T7 sequence: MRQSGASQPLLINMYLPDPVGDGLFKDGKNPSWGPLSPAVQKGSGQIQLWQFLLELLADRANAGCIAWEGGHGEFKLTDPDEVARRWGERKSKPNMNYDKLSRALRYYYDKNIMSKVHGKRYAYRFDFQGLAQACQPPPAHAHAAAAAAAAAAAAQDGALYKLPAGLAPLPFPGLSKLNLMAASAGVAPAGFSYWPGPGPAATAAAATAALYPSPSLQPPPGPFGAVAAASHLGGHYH
Particulars: protein: recombinant; tags: N-terminal GST; dsDNA, one strand shown. In short, it runs like this: as §1

Assay [11] addresses ETV5 (Homo sapiens, UniProt P41161 1-510). Particulars: protein: recombinant; tags: N-terminal GST; dsDNA, one strand shown. In short, it runs like this: as §1
The target in assay [12] is HSF1 (Homo sapiens, UniProt Q00613 1-529). Particulars: protein: recombinant; tags: N-terminal GST; chain copies: 3; dsDNA, one strand shown. A digest of the protocol: as §1
Assay [13] concerns the target T8, SPIC (Homo sapiens, UniProt Q8N5J4 1-248).
T8 sequence: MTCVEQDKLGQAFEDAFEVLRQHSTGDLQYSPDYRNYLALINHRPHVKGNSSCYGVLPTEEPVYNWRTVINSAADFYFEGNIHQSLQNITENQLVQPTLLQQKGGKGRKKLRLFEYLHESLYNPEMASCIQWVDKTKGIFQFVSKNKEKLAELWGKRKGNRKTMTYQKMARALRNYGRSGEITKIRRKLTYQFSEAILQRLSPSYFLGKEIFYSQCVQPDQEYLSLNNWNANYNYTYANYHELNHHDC
Particulars: protein: recombinant; tags: N-terminal GST; dsDNA, one strand shown. In short, it runs like this:
as §1

The target of assay [14] is ELF4 (Homo sapiens, UniProt Q99607 1-663). The note with it: protein: recombinant; tags: N-terminal GST; dsDNA, one strand shown. A digest of the protocol:
as §1

The target of assay [15] is T9, ELK4 (Homo sapiens, UniProt P28324-2 1-405).
T9 sequence: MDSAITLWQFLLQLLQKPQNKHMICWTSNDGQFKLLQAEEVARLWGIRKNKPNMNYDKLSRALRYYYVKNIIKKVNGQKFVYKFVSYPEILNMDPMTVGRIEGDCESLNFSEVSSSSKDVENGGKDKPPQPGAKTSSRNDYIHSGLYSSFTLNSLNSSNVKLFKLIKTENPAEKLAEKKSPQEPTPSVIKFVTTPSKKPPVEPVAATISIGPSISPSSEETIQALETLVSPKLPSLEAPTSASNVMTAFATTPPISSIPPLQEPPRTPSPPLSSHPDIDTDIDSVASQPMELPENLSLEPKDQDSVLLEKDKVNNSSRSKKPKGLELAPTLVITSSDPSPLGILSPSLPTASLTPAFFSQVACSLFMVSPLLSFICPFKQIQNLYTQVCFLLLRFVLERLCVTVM
The note with it: protein: recombinant; tags: N-terminal GST; dsDNA, one strand shown. In short, it runs like this:
as §1

Assay [16] has as its target T10, ETV2 (Homo sapiens, UniProt O00321 1-342).
T10 sequence: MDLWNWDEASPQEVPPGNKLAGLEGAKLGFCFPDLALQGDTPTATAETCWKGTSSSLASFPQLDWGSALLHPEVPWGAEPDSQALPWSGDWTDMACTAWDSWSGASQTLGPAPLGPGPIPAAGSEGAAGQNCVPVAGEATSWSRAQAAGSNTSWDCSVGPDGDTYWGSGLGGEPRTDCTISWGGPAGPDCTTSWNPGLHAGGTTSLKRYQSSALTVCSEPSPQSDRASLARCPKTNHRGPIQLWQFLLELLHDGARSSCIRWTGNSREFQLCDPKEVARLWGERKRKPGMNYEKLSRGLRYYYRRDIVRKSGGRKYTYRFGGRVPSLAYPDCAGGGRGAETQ
The note with it: protein: recombinant; tags: N-terminal GST; dsDNA, one strand shown. A digest of the protocol: as §1

Assay [17] concerns the target T11, ELF3 (Homo sapiens, UniProt P78545 1-371).
T11 sequence: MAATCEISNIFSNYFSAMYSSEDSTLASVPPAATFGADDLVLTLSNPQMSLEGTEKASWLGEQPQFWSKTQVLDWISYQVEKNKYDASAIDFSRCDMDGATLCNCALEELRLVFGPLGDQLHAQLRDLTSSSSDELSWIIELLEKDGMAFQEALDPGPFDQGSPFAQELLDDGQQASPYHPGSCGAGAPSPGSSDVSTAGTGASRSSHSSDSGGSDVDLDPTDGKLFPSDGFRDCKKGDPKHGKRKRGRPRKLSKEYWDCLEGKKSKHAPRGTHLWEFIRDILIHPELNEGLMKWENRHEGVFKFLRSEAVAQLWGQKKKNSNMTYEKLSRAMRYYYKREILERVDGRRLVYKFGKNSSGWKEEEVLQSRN
Particulars: protein: recombinant; tags: N-terminal GST; dsDNA, one strand shown. A digest of the protocol:
as §1

For assay [18], the target named is ETV1 (Homo sapiens, UniProt P50549 1-477). Particulars: protein: recombinant; tags: N-terminal GST; dsDNA, one strand shown. A digest of the protocol:
as §1

Chain of ETV1 (P50549 whole entry): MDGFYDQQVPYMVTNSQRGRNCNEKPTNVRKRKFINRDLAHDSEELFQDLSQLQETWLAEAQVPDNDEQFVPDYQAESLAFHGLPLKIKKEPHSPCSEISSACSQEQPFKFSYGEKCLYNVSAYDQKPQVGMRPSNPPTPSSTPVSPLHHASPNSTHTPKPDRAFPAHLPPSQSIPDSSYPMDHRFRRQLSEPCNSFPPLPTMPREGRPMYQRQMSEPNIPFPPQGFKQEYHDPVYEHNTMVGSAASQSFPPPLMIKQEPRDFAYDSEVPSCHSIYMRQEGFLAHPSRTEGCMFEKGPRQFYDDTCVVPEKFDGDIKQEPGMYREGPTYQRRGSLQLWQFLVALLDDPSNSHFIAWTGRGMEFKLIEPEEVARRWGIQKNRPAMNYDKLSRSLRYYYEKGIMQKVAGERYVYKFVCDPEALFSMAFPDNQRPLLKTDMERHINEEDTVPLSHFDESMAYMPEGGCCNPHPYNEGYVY
Chain of HSF1 (Q00613 whole entry): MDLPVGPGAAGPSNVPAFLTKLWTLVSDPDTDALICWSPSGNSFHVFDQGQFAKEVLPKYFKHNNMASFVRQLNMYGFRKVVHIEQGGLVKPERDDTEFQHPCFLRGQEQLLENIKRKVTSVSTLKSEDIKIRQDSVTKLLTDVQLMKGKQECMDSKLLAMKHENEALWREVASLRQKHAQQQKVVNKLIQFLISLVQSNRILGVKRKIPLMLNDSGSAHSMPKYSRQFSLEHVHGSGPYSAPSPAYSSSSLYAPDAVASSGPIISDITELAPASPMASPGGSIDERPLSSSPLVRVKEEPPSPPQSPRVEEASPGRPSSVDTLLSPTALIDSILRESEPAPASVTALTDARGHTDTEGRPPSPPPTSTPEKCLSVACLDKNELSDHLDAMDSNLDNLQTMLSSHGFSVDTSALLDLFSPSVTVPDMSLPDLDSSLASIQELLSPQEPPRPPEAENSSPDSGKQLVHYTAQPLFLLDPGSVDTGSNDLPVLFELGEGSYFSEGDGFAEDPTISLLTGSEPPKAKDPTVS
Chain of SPIB (Q01892 whole entry): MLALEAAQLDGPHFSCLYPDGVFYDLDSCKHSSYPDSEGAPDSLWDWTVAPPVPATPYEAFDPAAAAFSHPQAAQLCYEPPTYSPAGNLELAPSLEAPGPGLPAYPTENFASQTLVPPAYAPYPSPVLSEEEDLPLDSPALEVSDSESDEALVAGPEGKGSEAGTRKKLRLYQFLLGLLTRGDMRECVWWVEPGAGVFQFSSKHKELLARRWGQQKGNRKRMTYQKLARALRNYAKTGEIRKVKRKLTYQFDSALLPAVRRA
Chain of ELF1 (P32519 whole entry): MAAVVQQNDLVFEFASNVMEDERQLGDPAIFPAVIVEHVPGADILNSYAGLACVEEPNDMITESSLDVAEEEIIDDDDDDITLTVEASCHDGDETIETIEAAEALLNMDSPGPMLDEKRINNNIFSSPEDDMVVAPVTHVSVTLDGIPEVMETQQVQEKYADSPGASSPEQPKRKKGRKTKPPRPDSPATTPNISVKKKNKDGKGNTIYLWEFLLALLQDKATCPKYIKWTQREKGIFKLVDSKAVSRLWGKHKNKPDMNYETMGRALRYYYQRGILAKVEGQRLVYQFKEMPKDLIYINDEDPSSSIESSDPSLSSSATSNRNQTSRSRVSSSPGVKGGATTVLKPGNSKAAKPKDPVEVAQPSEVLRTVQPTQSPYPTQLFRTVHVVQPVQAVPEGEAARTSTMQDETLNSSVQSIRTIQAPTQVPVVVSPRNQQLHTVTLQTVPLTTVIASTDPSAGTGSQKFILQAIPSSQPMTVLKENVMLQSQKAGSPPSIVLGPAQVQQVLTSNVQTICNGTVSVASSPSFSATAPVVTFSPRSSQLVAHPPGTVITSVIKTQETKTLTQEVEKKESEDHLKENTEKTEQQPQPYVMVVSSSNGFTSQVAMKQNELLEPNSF
Chain of ETV5 (P41161 whole entry): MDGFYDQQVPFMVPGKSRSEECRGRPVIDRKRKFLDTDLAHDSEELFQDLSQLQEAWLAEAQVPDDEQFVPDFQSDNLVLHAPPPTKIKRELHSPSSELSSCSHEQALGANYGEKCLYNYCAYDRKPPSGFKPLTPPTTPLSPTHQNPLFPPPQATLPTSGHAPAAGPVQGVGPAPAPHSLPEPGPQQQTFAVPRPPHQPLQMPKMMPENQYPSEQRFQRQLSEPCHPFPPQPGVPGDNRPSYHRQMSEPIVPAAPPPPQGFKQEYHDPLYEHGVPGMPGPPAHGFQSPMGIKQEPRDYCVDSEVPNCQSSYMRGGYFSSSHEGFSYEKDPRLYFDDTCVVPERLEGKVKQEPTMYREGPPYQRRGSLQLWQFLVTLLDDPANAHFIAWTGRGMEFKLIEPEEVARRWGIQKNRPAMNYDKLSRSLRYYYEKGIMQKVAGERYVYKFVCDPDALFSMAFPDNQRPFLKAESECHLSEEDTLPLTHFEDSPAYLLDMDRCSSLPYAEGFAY
Chain of ELF4 (Q99607 whole entry): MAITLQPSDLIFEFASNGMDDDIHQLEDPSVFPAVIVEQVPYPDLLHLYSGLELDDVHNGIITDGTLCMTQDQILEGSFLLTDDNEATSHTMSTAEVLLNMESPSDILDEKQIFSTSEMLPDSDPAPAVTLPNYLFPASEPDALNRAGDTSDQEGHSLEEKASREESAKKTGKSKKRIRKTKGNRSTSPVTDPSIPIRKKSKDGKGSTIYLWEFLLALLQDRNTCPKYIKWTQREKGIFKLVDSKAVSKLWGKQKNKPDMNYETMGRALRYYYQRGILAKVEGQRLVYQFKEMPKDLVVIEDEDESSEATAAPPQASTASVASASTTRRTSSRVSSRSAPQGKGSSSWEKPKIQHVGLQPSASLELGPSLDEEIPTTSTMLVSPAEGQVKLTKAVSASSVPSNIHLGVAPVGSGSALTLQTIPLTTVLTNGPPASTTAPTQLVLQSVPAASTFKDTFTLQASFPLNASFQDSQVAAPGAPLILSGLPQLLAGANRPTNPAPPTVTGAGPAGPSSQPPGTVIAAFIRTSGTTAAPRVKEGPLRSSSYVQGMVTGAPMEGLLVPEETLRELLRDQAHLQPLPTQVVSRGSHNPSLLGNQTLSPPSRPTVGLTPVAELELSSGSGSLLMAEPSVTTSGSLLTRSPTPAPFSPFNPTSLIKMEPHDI

With CCGTCC, the binding signal in assay [1] was 1.37 fold enrichment (6-mer frequency, TF over GST control); in [2], 1.37 fold enrichment (6-mer frequency, TF over GST control); in assay [3] it was 1.29 fold enrichment (6-mer frequency, TF over GST control); in [4], 1.42 fold enrichment (6-mer frequency, TF over GST control); in assay [5] it was 1.37 fold enrichment (6-mer frequency, TF over GST control); in assay [6] it was 1.42 fold enrichment (6-mer frequency, TF over GST control). The binding signal is 1.21 fold enrichment (6-mer frequency, TF over GST control) in [7]; 1.25 fold enrichment (6-mer frequency, TF over GST control) in assay [8]; 1.39 fold enrichment (6-mer frequency, TF over GST control) in assay [9]; 1.38 fold enrichment (6-mer frequency, TF over GST control) in [10]; 1.26 fold enrichment (6-mer frequency, TF over GST control) in assay [11]; 1.03 fold enrichment (6-mer frequency, TF over GST control) in assay [12]. In addition, the binding signal in assay [13] is 1.39 fold enrichment (6-mer frequency, TF over GST control); in [14], 1.37 fold enrichment (6-mer frequency, TF over GST control); in [15], 1.28 fold enrichment (6-mer frequency, TF over GST control); in [16], 1.8 fold enrichment (6-mer frequency, TF over GST control); in assay [17], 1.43 fold enrichment (6-mer frequency, TF over GST control); in assay [18] it was 1.38 fold enrichment (6-mer frequency, TF over GST control).
